Test results taken from PubChem BioAssay AID1159580 (chemical genetic matrix, 2015).
The whole screen tested about 5,500 compounds, of which about 2,000 (36%) were called active. Another 18% or so got no clear call; they are omitted. No stated cut-off is given here; in the data, active means normalized growth mostly below about 0.91 (no sharp cut-off); inconclusive means no clear call, values can overlap the other calls; inactive means mostly above about 0.92. The list shows a part of the results.

Experiment: chemical genetic growth profiling, strain panel (AID 1159580);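 further: tested at 20 µM; growth read once vehicle control cultures reached saturation at 30 °C; 1 = growth at the plate median or of vehicle wells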
Details: S. cerevisiae deletion strains, growth OD
[1] = locus YHR030C, strain SLT2, stronger effect = lower value
[2] = locus YJL095W, strain BCK1, stronger effect = lower value

Measured: normalized growth

COc1ccc(-c2coc3c(O)c(O)c(OC)cc3c2=O)cc1
inactive: [1] 0.96 | locus YHR079C, strain IRE1, stronger effect = lower value 0.969 | [2] 0.955 | locus YJR066W, strain TOR1, stronger effect = lower value 0.912 | locus YLR113W, strain HOG1, stronger effect = lower value 0.955 | locus YNL183C, strain NPR1, stronger effect = lower value 0.888 | locus YOR231W, strain MKK1, stronger effect = lower value 0.971 | locus YPL256C, strain CLN2, stronger effect = lower value 0.953

COc1ccc(-c2coc3c(OC)c(OC)cc(OC)c3c2=O)cc1
inactive: locus YAL013W, strain DEP1, stronger effect = lower value 0.977 | locus YBR021W, strain FUR4, stronger effect = lower value 0.875 | locus YBR229C, strain ROT2, stronger effect = lower value 0.998 | locus YCL029C, strain bik1, stronger effect = lower value 1 | locus YDL035C, strain GPR1, stronger effect = lower value 0.985 | locus YDL074C, strain BRE1, stronger effect = lower value 0.961 | locus YDL101C, strain DUN1, stronger effect = lower value 0.993 | locus YDL185W, strain tfp1, stronger effect = lower value 0.992 | locus YDL192W, strain arf1, stronger effect = lower value 0.991 | locus YDR101C, strain arx1, stronger effect = lower value 0.983 | locus YDR150W, strain NUM1, stronger effect = lower value 0.991 | locus YDR162C, strain NBP2, stronger effect = lower value 0.893 | locus YDR318W, strain mcm21, stronger effect = lower value 0.978 | locus YDR388W, stronger effect = lower value 1.01 | locus YDR502C, strain sam2, stronger effect = lower value 0.982 | locus YEL061C, strain CIN8, stronger effect = lower value 1 | locus YER110C, stronger effect = lower value 0.995 | locus YER155C, strain BEM2, stronger effect = lower value 0.998 | locus YER167W, strain BCK2, stronger effect = lower value 0.977 | locus YGL078C, strain dbp3, stronger effect = lower value 1 | locus YGL086W, strain mad1, stronger effect = lower value 0.974 | locus YGL248W, strain PDE1, stronger effect = lower value 0.979 | locus YGR078C, strain PAC10, stronger effect = lower value 0.94 | locus YGR135W, strain pre9, stronger effect = lower value 0.969 | locus YGR252W, strain gcn5, stronger effect = lower value 0.848 | [1] 0.997 | locus YHR079C, strain IRE1 (second series), stronger effect = lower value 0.993 | locus YHR094C, strain hxt1, stronger effect = lower value 0.996 | locus YHR129C, strain ARP1, stronger effect = lower value 0.995 | locus YHR200W, strain rpn10, stronger effect = lower value 0.985 | locus YIL066C, strain RNR3, stronger effect = lower value 0.951 | locus YIL073C, strain SPO22, stronger effect = lower value 0.973 | locus YIL125W, strain kgd1, stronger effect = lower value 0.992 | locus YIR030C, strain dcg1, stronger effect = lower value 1.01 | [2] 0.899 | locus YJL134W, strain LCB3, stronger effect = lower value 1 | locus YJL168C, strain set2, stronger effect = lower value 0.995 | locus YJL187C, strain SWE1 (second series), stronger effect = lower value 0.971 | locus YJR043C, strain POL32, stronger effect = lower value 0.964 | locus YJR075W, strain HOC1, stronger effect = lower value 0.974 | locus YKL009W, strain mrt4, stronger effect = lower value 0.981 | locus YKL068W, stronger effect = lower value 1.02 | locus YKL085W, strain MDH1 (second series), stronger effect = lower value 0.993 | locus YKL085W, strain MDH1, stronger effect = lower value 0.993 | locus YKL190W, strain CNB1, stronger effect = lower value 0.986 | locus YKR001C, strain vps1, stronger effect = lower value 0.903 | locus YLR039C, strain RIC1, stronger effect = lower value 0.928 | locus YLR058C, strain SHM2, stronger effect = lower value 0.983 | locus YLR102C, strain apc9, stronger effect = lower value 0.993 | locus YLR262C, strain YPT6, stronger effect = lower value 0.904 | locus YLR268W, strain sec22, stronger effect = lower value 0.952 | locus YLR330W, strain CHS5, stronger effect = lower value 1 | locus YLR342W, strain FKS1 (second series), stronger effect = lower value 0.924 | locus YLR371W, strain rom2, stronger effect = lower value 0.993 | locus YLR418C, strain cdc73, stronger effect = lower value 0.884 | locus YML016C, strain PPZ1, stronger effect = lower value 1 | locus YML032C, strain rad52, stronger effect = lower value 0.999 | locus YML124C, strain tub3, stronger effect = lower value 0.994 | locus YMR078C, strain ctf18, stronger effect = lower value 1.01 | locus YMR223W, strain ubp8, stronger effect = lower value 0.994 | locus YMR307W, strain GAS1, stronger effect = lower value 0.83 | locus YNL067W, strain RPL9B, stronger effect = lower value 0.964 | locus YNL128W, strain TEP1, stronger effect = lower value 0.998 | locus YNL153C, strain GIM3, stronger effect = lower value 0.978 | locus YNL233W, strain BNI4, stronger effect = lower value 0.914 | locus YNL250W, strain rad50, stronger effect = lower value 1.02 | locus YNL271C, strain bni1, stronger effect = lower value 1 | locus YNL298W, strain CLA4, stronger effect = lower value 1.01 | locus YNL307C, strain MCK1, stronger effect = lower value 0.968 | locus YNL322C, strain KRE1, stronger effect = lower value 0.985 | locus YNR052C, strain pop2, stronger effect = lower value 1.02 | locus YOL012C, strain htz1 1.15 | locus YOL147C, strain pex11, stronger effect = lower value 0.982 | locus YOR061W, strain CKA2, stronger effect = lower value 0.998 | locus YOR069W, strain VPS5, stronger effect = lower value 1.01 | locus YOR136W, strain idh2, stronger effect = lower value 0.987 | locus YOR144C, strain elg1, stronger effect = lower value 0.991 | locus YOR184W, strain ser1, stronger effect = lower value 0.938 | locus YOR316C, strain cot1, stronger effect = lower value 0.999 | locus YPL055C, strain LGE1, stronger effect = lower value 0.904 | locus YPL241C, strain CIN2, stronger effect = lower value 0.995 | locus YPR119W, strain clb2, stronger effect = lower value 0.987 | locus YPR141C, strain kar3, stronger effect = lower value 1 | locus YPR163C, strain tif3, stronger effect = lower value 0.985 | locus YPR167C, strain met16, stronger effect = lower value 0.985 | strain wtn01, stronger effect = lower value 0.972
